The whole screen tested about 5,700 compounds, of which about 85 (1%) were called active. Cut-off read from the data, not from the text of the source: active = p53-positive nuclei above about 36% (passing the limit was not always enough); inactive = the rest. For the sample, actives were picked, then their nearest neighbours and some compounds at random.
How the values were obtained:
[1] = p53 stabilisation in HPV-positive human cells, imaging, p53-positive nuclei imaging, 24 h, 48 h (AID 1508601); conditions: 24/48 h
[2] = molecular target: Cellular tumor antigen p53 (Homo sapiens) (UniProt P04637); assay: as above; conditions: 24/48 h, stronger effect = higher value
[3] = measured here: cell number at 24 h, Library stock concentration: 3.33 mM
[4] = measured here: cell number at 48 h, Library stock concentration: 3.33 mM
[5] = Library stock concentration: 3.33 mM
[6] = measured here: p53 positive nuclei at 24 h, Library stock concentration: 3.33 mM
[7] = measured here: cell number at 24 h, Library stock concentration: 10 mM
[8] = measured here: cell number at 48 h, Library stock concentration: 10 mM
[9] = Library stock concentration: 10 mM
[10] = measured here: p53 positive nuclei at 24 h, Library stock concentration: 10 mM
[11] = measured here: cell number at 24 h, concentration not given here
[12] = measured here: cell number at 48 h, concentration not given here
[13] = measured here: p53 positive nuclei at 24 h, concentration not given here

Cellular tumor antigen p53 (Homo sapiens), sequence (P04637 whole entry, looked up): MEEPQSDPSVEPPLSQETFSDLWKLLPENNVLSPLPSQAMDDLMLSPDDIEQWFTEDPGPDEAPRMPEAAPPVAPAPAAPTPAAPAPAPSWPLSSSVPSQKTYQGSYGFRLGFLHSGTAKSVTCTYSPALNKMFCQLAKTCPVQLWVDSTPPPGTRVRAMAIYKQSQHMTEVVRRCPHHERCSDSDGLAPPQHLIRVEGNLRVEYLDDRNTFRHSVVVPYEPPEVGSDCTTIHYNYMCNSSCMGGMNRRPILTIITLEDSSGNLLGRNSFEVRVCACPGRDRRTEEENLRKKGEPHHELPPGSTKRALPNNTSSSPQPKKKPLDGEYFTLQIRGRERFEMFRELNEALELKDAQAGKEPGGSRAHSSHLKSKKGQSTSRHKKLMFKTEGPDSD

## CN(C)Cc1ccc(S(=O)(=O)n2ccc(C=CC(=O)NO)c2)cc1
[1]; [3]
  nuclei count, normalised: 86.4%
[1]; [4]
  nuclei count, normalised: 84%
[2]; [5]
  p53-positive nuclei, normalised: 2.58% (inactive)
[2]; [6]
  p53-positive nuclei, normalised: 5%

## Cc1[nH]c2ccccc2c1CCNC(=O)c1cccs1
[1]; [3]
  nuclei count, normalised: 115%
[1]; [4]
  nuclei count, normalised: 109%
[2]; [5]
  p53-positive nuclei, normalised: -0.163% (inactive)
[2]; [6]
  p53-positive nuclei, normalised: -0.341%

## Cc1[nH]c2ccccc2c1CCNCc1ccc(C=CC(=O)NO)cc1
[1]; [3]
  nuclei count, normalised: 37%
[1]; [4]
  nuclei count, normalised: 20.2%
[2]; [5]
  p53-positive nuclei, normalised: 107% (active)
[2]; [6]
  p53-positive nuclei, normalised: 92.9%

## NC(=O)c1ncn(C2OC(CO)C(O)C2O)c1O (stereo unspecified)
[1]; measured here: cell number at 24 h, Library stock concentration: 500 nM
  nuclei count, normalised: 107%
[1]; measured here: cell number at 24 h, Library stock concentration: 1.5 uM
  nuclei count, normalised: 106%
[1]; measured here: cell number at 24 h, Library stock concentration: 4.6 uM
  nuclei count, normalised: 114%
[1]; measured here: cell number at 24 h, Library stock concentration: 13.7 uM
  nuclei count, normalised: 113%
[1]; measured here: cell number at 24 h, Library stock concentration: 41 uM
  nuclei count, normalised: 103%
[1]; measured here: cell number at 24 h, Library stock concentration: 123 uM
  nuclei count, normalised: 107%
[1]; measured here: cell number at 24 h, Library stock concentration: 370 uM
  nuclei count, normalised: 112%
[1]; measured here: cell number at 24 h, Library stock concentration: 1.111 mM
  nuclei count, normalised: 97.9%
[1]; measured here: cell number at 24 h, Library stock concentration: 3.333 mM
  nuclei count, normalised: 106%
[1]; [7]
  nuclei count, normalised: 104%
[1]; measured here: cell number at 48 h, Library stock concentration: 500 nM
  nuclei count, normalised: 106%
[1]; measured here: cell number at 48 h, Library stock concentration: 1.5 uM
  nuclei count, normalised: 107%
[1]; measured here: cell number at 48 h, Library stock concentration: 4.6 uM
  nuclei count, normalised: 110%
[1]; measured here: cell number at 48 h, Library stock concentration: 13.7 uM
  nuclei count, normalised: 108%
[1]; measured here: cell number at 48 h, Library stock concentration: 41 uM
  nuclei count, normalised: 107%
[1]; measured here: cell number at 48 h, Library stock concentration: 123 uM
  nuclei count, normalised: 107%
[1]; measured here: cell number at 48 h, Library stock concentration: 370 uM
  nuclei count, normalised: 113%
[1]; measured here: cell number at 48 h, Library stock concentration: 1.111 mM
  nuclei count, normalised: 105%
[1]; measured here: cell number at 48 h, Library stock concentration: 3.333 mM
  nuclei count, normalised: 108%
[1]; [8]
  nuclei count, normalised: 102%
[2]; Library stock concentration: 500 nM
  p53-positive nuclei, normalised: -0.204% (inactive)
[2]; Library stock concentration: 1.5 uM
  p53-positive nuclei, normalised: -0.0465% (inactive)
[2]; Library stock concentration: 4.6 uM
  p53-positive nuclei, normalised: 0.0159% (inactive)
[2]; Library stock concentration: 13.7 uM
  p53-positive nuclei, normalised: -0.0544% (inactive)
[2]; Library stock concentration: 41 uM
  p53-positive nuclei, normalised: -0.167% (inactive)
[2]; Library stock concentration: 123 uM
  p53-positive nuclei, normalised: -0.128% (inactive)
[2]; Library stock concentration: 370 uM
  p53-positive nuclei, normalised: -0.0645% (inactive)
[2]; Library stock concentration: 1.111 mM
  p53-positive nuclei, normalised: -0.129% (inactive)
[2]; Library stock concentration: 3.333 mM
  p53-positive nuclei, normalised: -0.208% (inactive)
[2]; [9]
  p53-positive nuclei, normalised: -0.16% (inactive)
[2]; measured here: p53 positive nuclei at 24 h, Library stock concentration: 500 nM
  p53-positive nuclei, normalised: -0.239%
[2]; measured here: p53 positive nuclei at 24 h, Library stock concentration: 1.5 uM
  p53-positive nuclei, normalised: -0.0183%
[2]; measured here: p53 positive nuclei at 24 h, Library stock concentration: 4.6 uM
  p53-positive nuclei, normalised: -0.139%
[2]; measured here: p53 positive nuclei at 24 h, Library stock concentration: 13.7 uM
  p53-positive nuclei, normalised: -0.19%
[2]; measured here: p53 positive nuclei at 24 h, Library stock concentration: 41 uM
  p53-positive nuclei, normalised: -0.128%
[2]; measured here: p53 positive nuclei at 24 h, Library stock concentration: 123 uM
  p53-positive nuclei, normalised: 0.0805%
[2]; measured here: p53 positive nuclei at 24 h, Library stock concentration: 370 uM
  p53-positive nuclei, normalised: -0.0891%
[2]; measured here: p53 positive nuclei at 24 h, Library stock concentration: 1.111 mM
  p53-positive nuclei, normalised: -0.183%
[2]; measured here: p53 positive nuclei at 24 h, Library stock concentration: 3.333 mM
  p53-positive nuclei, normalised: -0.128%
[2]; [10]
  p53-positive nuclei, normalised: -0.0747%

## O=C(c1cn2cccnc2n1)N1CCCC(Cn2cc(C3CCCC3)nn2)C1 (stereo unspecified)
[1]; [11]
  nuclei count, normalised: 84.5%
[1]; [12]
  nuclei count, normalised: 92.1%
[2]; concentration not given here
  p53-positive nuclei, normalised: -0.0576% (inactive)
[2]; [13]
  p53-positive nuclei, normalised: -0.142%

## C#C[C@]1(O)CCC2C3CCc4cc(O)ccc4C3CC[C@@]21C (stereo partly specified)
[1]; [11]
  nuclei count, normalised: 85.4%
[1]; [12]
  nuclei count, normalised: 37.7%
[2]; concentration not given here
  p53-positive nuclei, normalised: 83% (active)
[2]; [13]
  p53-positive nuclei, normalised: 8.99%

## C#C[C@]1(O)CC[C@@H]2[C@@H]3CCc4cc(O)ccc4[C@@H]3CC[C@@]21C
[1]; measured here: cell number at 24 h, Library stock concentration: 80 uM
  nuclei count, normalised: 97.1%
[1]; measured here: cell number at 24 h, Library stock concentration: 400 uM
  nuclei count, normalised: 108%
[1]; measured here: cell number at 24 h, Library stock concentration: 2 mM
  nuclei count, normalised: 101%
[1]; [7]
  nuclei count, normalised: 72.9%
[1]; measured here: cell number at 48 h, Library stock concentration: 80 uM
  nuclei count, normalised: 108%
[1]; measured here: cell number at 48 h, Library stock concentration: 400 uM
  nuclei count, normalised: 108%
[1]; measured here: cell number at 48 h, Library stock concentration: 2 mM
  nuclei count, normalised: 102%
[1]; [8]
  nuclei count, normalised: 30.5%
[2]; Library stock concentration: 80 uM
  p53-positive nuclei, normalised: 0.0565% (inactive)
[2]; Library stock concentration: 400 uM
  p53-positive nuclei, normalised: 0.0172% (inactive)
[2]; Library stock concentration: 2 mM
  p53-positive nuclei, normalised: 0.0704% (inactive)
[2]; [9]
  p53-positive nuclei, normalised: 76.1% (inactive)
[2]; measured here: p53 positive nuclei at 24 h, Library stock concentration: 80 uM
  p53-positive nuclei, normalised: -0.0527%
[2]; measured here: p53 positive nuclei at 24 h, Library stock concentration: 400 uM
  p53-positive nuclei, normalised: 0.068%
[2]; measured here: p53 positive nuclei at 24 h, Library stock concentration: 2 mM
  p53-positive nuclei, normalised: 0.0711%
[2]; [10]
  p53-positive nuclei, normalised: 6.02%

## C#C[C@@]1(O)CC[C@H]2[C@@H]3CCc4cc(O)ccc4[C@@H]3CC[C@@]21C
[1]; [3]
  nuclei count, normalised: 80.8%
[1]; [4]
  nuclei count, normalised: 66.7%
[2]; [5]
  p53-positive nuclei, normalised: 15.7% (inactive)
[2]; [6]
  p53-positive nuclei, normalised: 2.17%

## C#CCOc1ccc2c(c1)c(-c1ccc(C(C)C)cc1)nc(=O)n2C(C)C
[1]; measured here: cell number at 24 h, Library stock concentration: 46 uM
  nuclei count, normalised: 104%
[1]; measured here: cell number at 24 h, Library stock concentration: 278 uM
  nuclei count, normalised: 110%
[1]; measured here: cell number at 24 h, Library stock concentration: 1.67 mM
  nuclei count, normalised: 104%
[1]; [7]
  nuclei count, normalised: 112%
[1]; measured here: cell number at 48 h, Library stock concentration: 46 uM
  nuclei count, normalised: 101%
[1]; measured here: cell number at 48 h, Library stock concentration: 278 uM
  nuclei count, normalised: 101%
[1]; measured here: cell number at 48 h, Library stock concentration: 1.67 mM
  nuclei count, normalised: 97.6%
[1]; [8]
  nuclei count, normalised: 101%
[2]; Library stock concentration: 46 uM
  p53-positive nuclei, normalised: -0.166% (inactive)
[2]; Library stock concentration: 278 uM
  p53-positive nuclei, normalised: 0.0283% (inactive)
[2]; Library stock concentration: 1.67 mM
  p53-positive nuclei, normalised: 0.0841% (inactive)
[2]; [9]
  p53-positive nuclei, normalised: -0.00718% (inactive)
[2]; measured here: p53 positive nuclei at 24 h, Library stock concentration: 46 uM
  p53-positive nuclei, normalised: -0.153%
[2]; measured here: p53 positive nuclei at 24 h, Library stock concentration: 278 uM
  p53-positive nuclei, normalised: -0.218%
[2]; measured here: p53 positive nuclei at 24 h, Library stock concentration: 1.67 mM
  p53-positive nuclei, normalised: -0.0911%
[2]; [10]
  p53-positive nuclei, normalised: -0.218%
